# An excerpt weighted towards active compounds, which were near 1.9% of everything screened.
# Yeast superoxide = caloric restriction mimetics inhibiting age-related superoxide in yeast | S. cerevisiae aged cells, superoxide DHE fluorescence; stronger effect = lower value | superoxide response (% of plate mean), % at 10 µM | actives 0.18% (n = 330,000) | AID 2690;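 active = superoxide response under a set limit, about three screen SD below normal, cut at about 65% in these data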;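 note: yeast aged for seven days with compound at 30 °C before DHE staining; 100% = average MFI of all compound-treated wells on the plate with controls excluded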
# GLD-1 TGE inh = GLD-1-TGE RNA interaction inhibition (C. elegans); Q17339; purified GLD-1 + fluorescein TGE RNA, fluorescence polarization; inhibition, % at 5.96 µM; actives 0.44% (n = 320,000);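 active = percent inhibition above a per-plate cutoff, the plate mean of test compounds plus 3 SD, cut at about 30% in these data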;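 note: 0% = DMSO wells with GLD-1 and probe and 100% = wells lacking GLD-1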
# MCL1-BIM inh = MCL1-BIM-BH3 interaction inhibition (human) | Q07820 | GST-MCL1 / FITC-Bim-BH3 fluorescence polarization | AID 2057 | actives 0.68% (n = 320,000) | inhibition, % at 10.9 µM;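 active = inhibition above the mean inhibition of all tested compounds plus 3 SD, set per campaign, cut at about 40% in these data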;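 note: 0% = DMSO wells and 100% = unlabeled Bim-BH3 peptide control; higher means more loss of mP so more displacement of Bim peptide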
# Target sequence (Q07820 whole entry, looked up): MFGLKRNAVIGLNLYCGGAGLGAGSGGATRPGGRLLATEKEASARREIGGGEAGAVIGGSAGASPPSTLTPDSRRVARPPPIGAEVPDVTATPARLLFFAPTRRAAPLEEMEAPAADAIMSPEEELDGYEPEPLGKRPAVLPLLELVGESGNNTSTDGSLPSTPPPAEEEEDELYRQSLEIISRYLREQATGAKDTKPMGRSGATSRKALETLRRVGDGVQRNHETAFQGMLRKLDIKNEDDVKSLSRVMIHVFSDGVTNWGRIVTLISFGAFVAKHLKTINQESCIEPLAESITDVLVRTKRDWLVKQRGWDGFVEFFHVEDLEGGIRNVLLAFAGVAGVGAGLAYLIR
# Bcl-xL primary = inhibitors of human Bcl-xL; Q07817; GST-Bcl-xL / FITC-Bim BH3 peptide fluorescence polarization; inhibition, % at 10.9 µM; actives 0.7% (n = 320,000); AID 2129;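 active = inhibition above the mean of all tested compounds plus 3 SD, cutoff set per campaign, cut at about 30% in these data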;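 note: 0% = DMSO wells and 100% = unlabeled Bim-BH3 peptide competitor; inhibitors lower millipolarization by displacing the labeled peptide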
# Target sequence (Q07817 whole entry, looked up): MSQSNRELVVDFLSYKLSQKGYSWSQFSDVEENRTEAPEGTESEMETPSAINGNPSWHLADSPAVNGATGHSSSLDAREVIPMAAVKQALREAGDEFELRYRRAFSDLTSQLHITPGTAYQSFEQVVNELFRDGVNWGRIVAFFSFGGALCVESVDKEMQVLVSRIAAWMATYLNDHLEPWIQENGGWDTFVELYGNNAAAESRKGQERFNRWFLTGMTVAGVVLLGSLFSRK
# MEX-5 binding = C. elegans MEX-5 TCR-2 RNA binding activity; Q9XUB2; MEX-5/FITC-TCR2 RNA binding, fluorescence polarization; stronger effect = lower value; activity score (negative = inhibition of binding), % at 10 µM; actives 0.38% (n = 300,000); AID 1832;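 active = inhibition past about -25% in most replicates, and total fluorescence under double the plate's negative control median, limit read from the data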;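 note: 0% = DMSO and -100% = 5 µM competing unlabeled TCR2 RNA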
# LANA-H2A inh = blocks KSHV LANA binding to histone H2A/H2B; cell-free LANA-H2A/H2B peptide, fluorescence polarization; actives 0.6% (n = 320,000); Q9QR71; inhibition, % (concentration not given with the values); in the data active = inhibition mostly above about 10%, no sharp cut-off; inactive = mostly below about 6.7%
# CR mimetic CP = confirmation of caloric restriction mimetics inhibiting yeast age-related superoxide; S. cerevisiae aging, superoxide DHE fluorescence; stronger effect = lower value; AID 434994; shares compounds with Yeast superoxide; actives 1% (n = 850); superoxide response (% of plate), % at 10 µM;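 active = superoxide signal below 65% of the plate average of sample wells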;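 note: cells aged with compound for 7 days at 30 degrees C before staining; 100% equals mean DHE fluorescence of all compound wells on the plate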
# DHE counter = counter-screen for compounds affecting DHE oxidation and fluorescence in yeast. shares compounds with Yeast superoxide. S. cerevisiae BY4741, flow cytometry; stronger effect = lower value. fluorescence response, % at 10 µM. 850 tested, under 10 active;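 active = fluorescence response below 15%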;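 note: percent of the mean fluorescence averaged over all compound wells on the plate; lower means stronger quenching of DHE signal or ROS scavenging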
# * hit, by the source's call; i = inactive; x = no result shown.
SMILES,Yeast superoxide,GLD-1 TGE inh,MCL1-BIM inh,Bcl-xL primary,MEX-5 binding,LANA-H2A inh,CR mimetic CP,DHE counter
COc1cccc(NS(=O)(=O)c2c(C)cc(C)cc2C)c1,98,-2,3,1,0,19*,95,92
CCn1c2ccccc2c2cc(/C(C)=N/O)ccc21,101,2,-3,2,0,1,104,122
COc1ccc(C2(C(=O)NCCc3ccccc3)CCCC2)cc1OC,47*,-1,-23,-21,1,-8,108,93
CCOc1cccc(-c2nnc(SCC(=O)Nc3ccc(OC)c(OC)c3)n2N)c1,86,3,-2,0,2,4,92,94
NC(=O)CC1C(=O)N(c2ccc(Cl)cc2)C(=S)N1NC(=O)c1cccc(F)c1 (stereo unspecified),21*,4,-4,0,-1,-2,99,107
O=C1CC(N2CCN(S(=O)(=O)c3ccccc3F)CC2)C(=O)N1c1ccc(F)cc1F (stereo unspecified),65*,9,x,x,x,0,109,89
CCCCCOC(=O)CSc1nnc(-c2cc(OC)c(OC)c(OC)c2)o1,113,9,-3,0,1,-3,124,109
CN(C)S(=O)(=O)N1CCN(c2cccc(Cl)c2)CC1,64*,-4,-1,-3,0,2,109,89
COc1ccc(S(=O)(=O)N(C)C[C@H]2Oc3ccc(NS(=O)(=O)c4ccc(F)cc4)cc3C(=O)N([C@H](C)CO)C[C@@H]2C)cc1,83,1,x,x,x,3,x,x
CCc1ccc(NC(=O)CSc2ccc(-c3ccccn3)nn2)cc1,59*,4,1,0,4,-2,126,113
C=C(C)CNC(=S)NNC(=O)CCn1c2cc(Cl)ccc2c2ccc(Cl)cc21,109,7,10,5,3,-2,94,90
O=S(=O)(c1ccccc1F)N1CCc2ccccc2C1,89,-5,0,-3,1,2,x,x
CCn1c2ccc(CC(=O)O)cc2c2cc(CC(=O)O)ccc21,105,4,6,3,1,7,101,103
O=C(COC(=O)c1cn(-c2ccccc2)nc1-c1ccc(F)cc1)Nc1ncc(Cl)cc1Cl,92,-10,11,12,-4,5,x,x
O=C1Cc2cc(S(=O)(=O)NCc3ccc(F)cc3)ccc2N1,86,-5,x,x,x,3,x,x
COCc1nnc(NC(=O)c2ccc(S(=O)(=O)N3CCCC3)cc2)o1,82,-3,12,4,-1,-5,116,125
O=C(O)c1ccccc1Nc1cc(Cl)c2nonc2c1[N+](=O)[O-],113,4,15,16,-3,0,x,x
CCC(CC)NCc1ccc2c(c1)c1ccccc1n2CC,101,1,-5,7,0,-2,107,93
COc1ccc(C)cc1NC(=O)CSc1nnc(-c2ccc(OC)c(OC)c2)n1N,111,9,-1,-3,1,-1,x,x
CCC1(c2ccc(F)cc2)NC(=O)N(CC(=O)N2CC(=O)Nc3ccccc32)C1=O (stereo unspecified),107,-4,0,-2,1,3,x,x
Cc1ccc(N2CCN(C(=O)c3ccccc3Br)CC2)c(C)c1,98,-6,0,7,1,-1,102,96
CN(CCOC(=O)c1ccccc1)Cc1ccccc1,115,8,12,0,0,1,x,x
CN(c1ccccc1)S(=O)(=O)c1ccc(C(=O)Nc2nnc(C3CC3)o2)cc1,95,1,0,-1,-2,2,98,100
COc1ccc2c(c1)c(=O)c(C(=O)c1ccc(C)cc1)cn2CC(=O)Nc1ccc(F)cc1,96,10,10,6,1,0,x,x
CCN1CCN(c2ncnc3sc4c(c23)CCC(C)C4)CC1 (stereo unspecified),51*,7,5,-4,-1,-1,99,91
SMILES,Yeast superoxide,GLD-1 TGE inh,MCL1-BIM inh,Bcl-xL primary,MEX-5 binding,LANA-H2A inh,CR mimetic CP,DHE counter
Cc1ccccc1NC(=O)CSc1ccc(-c2ccc(-n3cccn3)cc2)nn1,119,1,0,5,-1,2,99,96
CC(C(Sc1ccccc1N)c1ccccc1)[N+](=O)[O-] (stereo unspecified),i,6,14,10,1,-12,x,x
CC(C)OC(=O)CSc1nnc(-c2ccc(Cl)cc2Cl)o1,107,5,4,6,0,4,93,92
CC(C)=CCN1CCC(n2nccc2NC(=O)c2ccccc2Cl)CC1,91,1,1,-3,0,2,x,x
Cc1ccc(C(=O)Nc2cccc(NC(=O)c3ccc(C)c([N+](=O)[O-])c3)n2)cc1[N+](=O)[O-],61*,4,-3,4,2,3,94,104
COC/C=C/C1=CC2=CC(=O)C(C)(OC(=O)C3CCCC3)C(=O)C2=CO1 (stereo unspecified),93,20,26,14,-3,0,x,x
CC1CC(C)CN(S(=O)(=O)c2ccc(C(=O)Nc3nnc(C4CC4)o3)cc2)C1 (stereo unspecified),83,-12,16,5,-2,-8,92,96
NC(=O)c1ccccc1NS(=O)(=O)c1ccccc1,111,-8,-4,6,0,-4,101,92
CCOc1ccccc1N1CCN(C(=O)c2cc(S(=O)(=O)N(C)C)ccc2N2CCCC2)CC1,115,3,1,3,x,1,x,x
CCCn1c2ccccc2c2cc(C(=O)O)ccc21,114,-2,4,6,-1,1,106,96
CCCCn1nc(NC(=O)c2cccs2)c2cc3ccccc3nc21,65*,11,15,11,0,1,99,92
CCCN(CCC)CC(O)Cn1c2ccccc2c2ccccc21 (stereo unspecified),80,5,3,2,1,1,97,94
COc1ccccc1NC(=O)CSc1ccc(-c2ccc(-n3ccnc3)cc2)nn1,99,1,4,7,1,-4,105,90
CCN(CC)S(=O)(=O)c1ccc(N2CCCC2)c(NC(=O)Cc2ccc(OC)cc2)c1,98,2,1,-2,-2,7,105,93
CC1CCN(S(=O)(=O)c2ccc(C(=O)Nc3nnc(-c4ccccn4)o3)cc2)CC1,94,-4,11,11,0,-1,96,99
CCc1cccc(C)c1NC(=O)c1ccoc1C,64*,3,7,4,-3,0,108,104
CCc1nnc(NC(=O)c2ccc(S(=O)(=O)N3CCCC(C)C3)cc2)o1 (stereo unspecified),64*,0,7,7,-3,-7,103,107
Cc1ccc(-c2ccc(=O)n(CCC(=O)NCCN3CCCCC3C)n2)cc1 (stereo unspecified),102,-2,10,13,1,0,x,x

# Screening results (PubChem BioAssay)
